# PPARg SRC-2 ag: promotes SRC-2 coactivator recruitment by human PPARgamma. P37231. PPARgamma LBD-SRC-2 recruitment, biochemical. activation, % at 8 µM. 0.34% of 200,000 active. AID 1032; in the data active = activation above about 22%;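 note: 0% = vehicle and 100% = reference agonist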
# Target sequence (P37231 whole entry, looked up, the tested form may be a part): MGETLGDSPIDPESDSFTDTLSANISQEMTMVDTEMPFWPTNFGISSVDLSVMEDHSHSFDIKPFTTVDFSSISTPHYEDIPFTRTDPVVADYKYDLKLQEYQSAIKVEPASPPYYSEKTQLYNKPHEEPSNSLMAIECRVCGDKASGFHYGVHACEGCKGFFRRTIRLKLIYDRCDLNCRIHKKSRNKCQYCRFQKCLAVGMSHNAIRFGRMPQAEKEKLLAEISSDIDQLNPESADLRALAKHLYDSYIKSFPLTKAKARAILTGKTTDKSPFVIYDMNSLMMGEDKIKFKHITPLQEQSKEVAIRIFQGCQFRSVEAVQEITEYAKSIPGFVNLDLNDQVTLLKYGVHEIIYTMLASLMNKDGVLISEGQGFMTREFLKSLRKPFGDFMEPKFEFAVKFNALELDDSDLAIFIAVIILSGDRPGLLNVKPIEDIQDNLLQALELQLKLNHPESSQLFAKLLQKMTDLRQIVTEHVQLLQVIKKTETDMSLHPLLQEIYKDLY
# SRC2 TRFRET art: TR-FRET artefact, counter-screen to PPARgamma/SRC-2 agonist assay. active compounds read high. TR-FRET ratio at 8 µM. 0.4% of 200,000 active
# SRC3 TRFRET art: flags TR-FRET format artefacts in PPARgamma SRC-3 recruitment agonist screen. 0.39% of 99,000 active. TR-FRET artefact counter-screen, PPARgamma/SRC-3 format; active compounds read high. TR-FRET ratio at 8 µM. AID 1048
# PPARg SRC3 recr: PPARgamma-driven SRC-3 recruitment agonism. P37231. activation, % at 8 µM. 0.26% of 200,000 active. biochemical PPARgamma/SRC-3 coactivator recruitment assay; in the data active = activation above about 23%;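 note: 0% = DMSO and 100% = reference agonist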
# PPARg SRC1 recr: PPARgamma-driven SRC-1 recruitment agonism | P37231 | PPARgamma-SRC-1 coactivator recruitment biochemical assay | activation, % at 8 µM | 0.41% of 200,000 active | AID 631; in the data active = activation above about 19%;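 note: 0% = DMSO and 100% = reference agonist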
# SRC1 TRFRET art: flags TR-FRET format artefacts in PPARgamma SRC-1 recruitment agonist screen; TR-FRET detection artefact counter-screen, emission ratio; active compounds read high; TR-FRET ratio at 8 µM; 0.34% of 99,000 active; AID 1051; in the data active = TR-FRET ratio above about 2300
# An asterisk follows results filed as active; . = no result shown. Shown are actives, neighbours in structure and some others; about 0.9% of the full set was active somewhere. Cut-off read from the data, not from the text of the source, unless noted: active = TR-FRET ratio above about 2000; inactive = the rest.
SMILES,PPARg SRC-2 ag,SRC2 TRFRET art,SRC3 TRFRET art,PPARg SRC3 recr,PPARg SRC1 recr,SRC1 TRFRET art
Cc1ccc(NC(=O)COc2ccc(S(=O)(=O)N3CCOCC3)cc2)cc1,-0.3,1498,.,-10.2,-9.6,.
CON(C)S(=O)(=O)c1ccc2c(c1)N(Cc1ccc(C)cc1)C(=O)C1CCCN21 (stereo not given),4.6,1753,2052*,5.9,1.2,2187
O=S(=O)(Nc1ccc(C(F)(F)F)cc1)c1cnc[nH]1,6.5,1467,1657,-1.2,7.6,1541
Cc1cc(C2C(C#N)=C(N)Oc3n[nH]c(C)c32)c(C)s1 (stereo not given),3.7,1518,.,5.7,-2.0,.
Cc1ccc2nc(N3CCN(C)CC3)c(C#N)cc2c1,-4.3,1378,.,-2.5,2.8,.
Cc1ccc(C)c(C(=O)OCC(=O)Nc2ccc(N3CCOCC3)cc2)c1,-1.1,1646,1604,-5.2,-4.6,1575
O=C(CSc1ncnc2ccccc12)Nc1cc(S(=O)(=O)N2CCCCC2)ccc1Cl,-5.3,2930*,2968*,3.4,0.2,2201
C/C(=N\NC(=S)NCc1ccccc1)c1ccc(C)o1,5.8,1624,1781,7.2,4.2,1931
O=C(NCc1ccco1)c1cc(-c2cccnc2)nc2ccccc12,11.8,1779,1623,-3.7,3.4,2325*
Cc1ccc(Sc2cnn(-c3ccccc3)c(=O)c2Cl)cc1,18.8,2023*,.,6.7,8.7,.
O=C(COC(=O)c1cccc(S(=O)(=O)N2CCOCC2)c1)Nc1nc(-c2ccccc2Cl)cs1,1.6,1499,.,2.8,8.9,.
COc1ccccc1OCC(=O)Nc1nc(-c2ccc(S(=O)(=O)N3CCOCC3)cc2)cs1,1.2,2294*,.,-9.8,-1.9,.
O=C(Nc1ccc2nc(-c3cccs3)[nH]c2c1)c1cccs1,-0.9,1449,.,0.8,-2.1,.
Clc1cccc2sc(N3CCN(c4ccccc4)CC3)nc12,28.1*,1671,1618,-1.3,1.4,2030
Cc1ccc(C2C(C#N)=C(N)SC(N)=C2C#N)o1,23.4*,2112*,.,24.4,19.2*,.
CN(C)c1ccc(N/C=C/C(=O)c2ccccc2)cc1,12.8,1663,.,20.8,8.7,.
O=C(N/N=C/c1ccc(O)cc1)c1csc2ccccc12,1.2,1408,.,-1.2,45.8*,.
CNC(=O)c1ccc(=O)n(Cc2cccc(C(F)(F)F)c2)c1,-1.6,1398,1555,-0.2,-3.7,1720
COc1ccc(-c2c(C#N)c(C)nc3c2C(=O)c2ccccc2-3)cc1,-2.4,1442,.,-14.3,23.9*,.
COc1c(OC(C)=O)ccc(/C=C/c2ccc3cccc(OCc4ccccc4)c3n2)c1[N+](=O)[O-],6.6,1605,1549,0.7,2.2,1881
CN(C)S(=O)(=O)c1ccc(Cl)c(NC(=O)CSc2nnnn2-c2ccc(O)cc2)c1,-3.4,2002*,1580,1.5,6.7,2160
CCCCOC(=O)CCNc1n[nH]c(=O)[nH]c1=O,-1.0,1395,1615,-3.9,0.6,1708
NC(=S)NN=C1c2cc(S(=O)(=O)N3CCOCC3)ccc2-c2ccc(S(=O)(=O)N3CCOCC3)cc21,6.2,1605,1632,3.8,-1.6,2316*
Nc1nc(C2CCCN2S(=O)(=O)c2ccc(Cl)cc2)cs1 (stereo not given),7.2,1686,.,5.3,20.7*,.
CCC(CC)C(=O)Nc1nnc(-c2cccs2)s1,8.5,1582,.,13.4,11.8,.
SMILES,PPARg SRC-2 ag,SRC2 TRFRET art,SRC3 TRFRET art,PPARg SRC3 recr,PPARg SRC1 recr,SRC1 TRFRET art
CNC(=S)N1N=C(c2ccc(C)cc2)CC1c1ccc(Br)cc1 (stereo not given),6.5,2002*,.,1.8,4.0,.
O=C(Nc1nc(-c2cccs2)cs1)c1cccc(S(=O)(=O)N2CCCCCC2)c1,2.3,2098*,.,-1.0,3.1,.
COC(=O)CCNc1n[nH]c(=O)[nH]c1=O,7.6,1554,1714,6.5,-1.0,1933
COc1ccc(-c2cc(-c3ccccc3)c(C#N)c(SCC(=O)Nc3ncc(C)s3)n2)cc1,6.4,1634,2402*,7.5,3.2,2146
O=C1c2ccccc2C(=O)C1c1ccc(O)cc1,4.9,1592,1745,4.8,21.3*,2190
COc1ccc(COCC(O)CN(Cc2ccccc2)C(C)C)cc1OC (stereo not given),6.2,1711,1542,-2.0,5.3,1765
N#Cc1c(-c2ccccc2Cl)cc(-c2ccccc2)nc1Br,6.3,1773,2059*,5.7,-2.1,1792
COc1ccccc1OC(C)C(=O)Nc1nc(-c2ccc(S(=O)(=O)N3CCOCC3)cc2)cs1 (stereo not given),8.8,2207*,.,-12.1,5.3,.
N#Cc1ccccc1Sc1ccccc1C(=O)OCc1nnc(-c2ccccc2)o1,-3.0,2002*,.,-1.8,5.7,.
COc1cccc(N/C=C/c2onc(C)c2[N+](=O)[O-])c1,3.2,1784,1649,8.2,7.3,1984
O=C(COC(=O)C1CCN(S(=O)(=O)c2ccc3c(c2)OCCO3)CC1)Nc1ccc(C(F)(F)F)cc1,2.0,1524,1622,1.8,4.8,1803
CCCCc1c(C)nc2ccc(Br)cc2c1SCCC#N,13.7,2017*,2091*,13.3,7.4,2268
COc1ccc(/C=C2/C(=O)N(c3nc4ccccc4s3)N=C2CSc2ccc(Cl)cc2)cc1,-0.3,1737,2197*,5.4,5.0,2577*
CCOc1ccccc1-n1c(=O)c2ccccc2c2ccccc2c1=O,9.0,1660,1693,0.6,4.1,1758
Cn1c(=O)n(C)c2cc(/C=N/N=C3/NC(=O)C(CC(=O)O)S3)ccc21 (stereo not given),6.7,1484,1491,2.0,2.8,1831
COc1ccc(/C=N/Nc2ncccc2[N+](=O)[O-])c(OC)c1,14.3,1651,1745,6.2,14.1,2136
FC(F)(F)c1nnc2c(Sc3ccc(Cl)cc3)nc3ccccc3n12,9.3,1457,.,3.2,31.8*,.
O=C(CSc1c2c(nc3ccccc13)CCC2)N1CCCC1,-0.3,1536,1706,2.0,7.7,2117
CC1CCc2c(sc3nc(SCC(=O)NCc4ccco4)nc(N)c23)C1 (stereo not given),13.8,1582,.,4.2,20.8*,.
Nc1ccc2c(c1)Cc1cc([N+](=O)[O-])ccc1-2,10.7,2054*,1573,2.5,20.0,1760
Cc1ccc(/C=C2\SC(N)=NC2=O)s1,24.0*,1747,1453,6.8,9.7,2150
O=C(c1ccco1)N1N=C(c2ccc(Cl)cc2)CC1(O)C(F)(F)F (stereo not given),3.0,1680,1690,6.1,5.2,1753
Cc1ccc(C)c(NCC(O)c2ccccc2)c1 (stereo not given),0.1,1680,1781,2.5,1.5,1978
COc1ccccc1N/C=C(\C#N)c1nc2ccccc2[nH]1,7.0,1597,1561,2.2,11.4,1797

# Source: PubChem (The Scripps Research Institute Molecular Screening Center)
